Data reported in the supplement of paper PMC6555819.

These sequences were tested on VDR:RXRa (NR concentration 270 nM, RXRa partner concentration 90 nM) (assay: PBM binding z-score (relative to random genomic background probes); higher = stronger binding; sequences stand for … in GC…GCGATTGACAGCGTAGAATGAAGG).
Protocol: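 Protein-binding microarray (Agilent 4x180K custom design, double-stranded 60-nt probes: 5' GC cap, 34-nt variable region, 24-nt constant primer region; full probe sequence given). Purified or IVT nuclear receptor:RXRα heterodimers (3:1 NR:RXRα, mostly 270:90 nM) or homodimers were incubated for 1 h in PBS with 2% milk and no ligand, then detected with Alexa488 antibodies. Fluorescence from o1-orientation probes (~5 replicates averaged) was converted to z-scores against 500 random hg19 background probes. Variable regions are seed direct-repeat (DR0–DR5) sites, all their single-nucleotide variants and half-site ablations.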

| Sequence | PBM binding z-score |
| --- | --- |
| TGTCAAAGTTCAAAGGTAACGTTAGTATCCACAC | 4.9 |
| AATACAGGGTCACTATGCCAGAGTAGGTACGAAT | 3.91 |
| CCAGACCGGTGAGAAGGTAACTCAGCCTCGATTA | -0.163 |
| ATATGTAGGTTATCTGGTCATTCAGTTTGCGCAT | 2.12 |
| AGAATGAGTTTATACGTAGATCAGGGAAGAAAGT | 1.71 |
| GATACAGGGTCAGCTAGAGGCCAGCGTATGGAAA | 3 |
| CCTAATGGGCCAAAGGTCATTGATTCCAATGCTC | 4.64 |
| GCATATATGTAATACAAGGTGAAAGTCCGATTGT | 0.278 |
| TAGCCTAGGTCAGTGGGCCAGTATAGTACGCATC | 0.148 |
| TCTCGGAGGACACGAATGGTCAGAGCTCGACATC | -0.0797 |
| CCTATTAGTTGACCATAAGGGTAACCGAAGCTCG | 0.776 |
| CATACAGGGTCAGCTAGGCCAGGGTAGGGACGGC | 3.64 |
| AGTCAAAGTTCACTAGGTAACGTAGGATTCAGCT | 3.71 |
| CTACCAAAGTGAACAAGGTCGTTGATTACTATTC | 3.07 |
| TAGCCTAGGTCATGGGCCAGTCTACCACGCGAAC | 1.82 |
| CGAACTATGTCATTGACAGGACAGTGAATAGTAA | 0.154 |
| TAGCCTAGGTCAGATCGGGCCAGTGTACGCTATA | 0.494 |
| ATCGAAAGGTCGACGAGGCGAGTATACACCGTTT | 3.79 |
| TCTCGGGGGACACGAAAGGTCAGAGCTCGACATC | 4.39 |
| ACAGACAGGTGAGTGAAAGTAACTCAGCTGGACG | -0.256 |

| Sequence | PBM binding z-score |
| --- | --- |
| AGAATGAGGTTATTAACATCAGGGAATTGCGGTC | 1.31 |
| ATCTCTAGGTAACAATTTCAGTGAAAGAGAGGAC | 0.483 |
| GATACAGGGTCAGCTAGAGGCCAGGGTATGGAAA | 3.14 |
| AGTCAAAGTTCAGGACGAGGTAACGTAGAGCACG | 2.91 |
| CCTAGTTGGTCAAGGACACACACGCTATAGGTAC | 0.744 |
| CGAACTAAGTCAGAACAGGACAGTGAAGGATGAT | -0.25 |
| ATCCCTAGGTAACAAGTTCAGTGAAAGAGAGGAC | 1.91 |
| GCTATTAATTGAAAGGGCAACCGAATGATTCTCG | 0.257 |
| GGAACGAGGGCATTCGAGTTTATAGCATGGCGAT | 5.31 |
| CAAATTAGGTCACGAAAGGTCAAAGTCGAATGAC | 7.06 |
| TTTAGTTGGTCACGGAGGTCACACACGACGGGTA | 6.05 |
| GATACAGGGTCAAGGCTAGAGTACGCGTATTGAT | 4.6 |
| ATATGTATGTTAAGGGTCATTCAGGTTGGTTCGC | 5.25 |
| AGTCAAAGTTCACTAGGTAACGTGAGATTCAGCT | 3.88 |
| GCTATTAGTTGAAGGGGCAACCGAATGATTCTCG | -0.246 |
| AATACTGGGTCATCGTAGGCCAGAGTACGCACAG | 2.49 |
| CCTATTAGCTGACCATAAGGGCAACCGAAGCTCG | 0.159 |
| ATATGTAGGTTAAGGGTCAGTCAGGTTGGTTCGC | 4.37 |
| TCTGCTCGGTCAACGATGGTCAGCTAATCTGCTA | -0.245 |
| GCTAGTTGCTCAGTAAAAGGTCACACACCGGTCG | 3.73 |
